Most compounds without a hit are left out; they make up all but 19% or so of the library.
TGFb inhibitor – blocks TGF-b signaling | HepG2 CAGA-GFP TGF-b/SMAD3 reporter, GFP fluorescence, 18 h; TGF-beta stimulated, 500 pg/mL final | AID 588855 | 410,000 compounds, 1.2% hits | Potency, µM (highest dose often 46.1 µM), for the others: top-dose activity, negative = inhibition, most hits filed as inhibitors; note: potency is the fitted concentration of half-maximal effect; % is set by controls: 0 for no effect and ±100 for the full control effect; nearly all actives have a fitted effect of over 65% in size
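HEPG2 CAGA-GFP reporter cells (1000/well, DMEM with 1% FBS) received compounds, then recombinant TGF-beta at 500 pg/mL final for 18 hours at 37 degrees C. Per-cell GFP summed per well was normalised to unstimulated and stimulated DMSO controls before curve fitting.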
IL-1B inflam inh – inflammasome signaling inhibition, IL-1 beta readout. AID 743279. THP-1 LPS/ATP IL-1B secretion, AlphaLISA, 16 h; active compounds read low. 360,000 compounds, 4.7% hits. activity change, % at 57.5 µM; in the data active = activity change below about -50%; inconclusive = mostly about -30% to -49%; note: % is set by controls: 0 for no effect and ±100 for the full control effect
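THP-1 cells pretreated 1 hr with compounds (up to 57.5 uM final), then stimulated with LPS (250 ng/mL final) plus ATP (1.25 mM final); secreted IL-1B measured by AlphaLISA after 16 hr, decreased signal indicating inhibition.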
DT40 TDP1 CPT – growth inhibition of DT40 Tdp1-/-;hTDP1 cells with camptothecin (screen for TDP1 inhibitors); chicken DT40 Tdp1-/-;hTDP1 cells + 20 nM CPT, ATP luminescence, 48 h; Potency, µM (highest dose often 46.2 µM), without a hit: at the top dose activity change, negative = growth inhibition, usual class: inhibitors; 420,000 compounds, 12% hits; AID 686979; note: potency is the fitted concentration of half-maximal effect; % is set by controls: 0 for no effect and ±100 for the full control effect; nearly all actives have a fitted effect of over 55% in size
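Chicken DT40 Tdp1-/- cells stably complemented with human TDP1 were seeded at 400 cells/well in medium containing 20 nM camptothecin, exposed to pin-transferred compounds, and grown at 37 °C for at least 48 hr. Viability was read as ATP luminescence.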
TDP1 cell noCPT – qHTS for Inhibitors of human tyrosyl-DNA phosphodiesterase 1 (TDP1): qHTS in cells in absence of CPT; DT40 Tdp1-/- hTDP1 cells, no CPT, ATP luminescence, 48 h; Potency, µM (highest dose often 46.2 µM), for the others: at the highest dose activity change, negative = growth inhibition, most hits filed as inhibitors; 420,000 compounds, 15% hits; AID 686978, 2013; note: potency is the fitted concentration of half-maximal effect; % is set by controls: 0 for no effect and ±100 for the full control effect; nearly all actives have a fitted effect of over 55% in size
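Compound effects on proliferation are scored in DT40 Tdp1-/-;hTDP1 cells in the absence of CPT. ATP levels (CellTiter-Glo luminescence) are recorded after a ≥48 hr, 37 °C incubation.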
HepG2 viability – kills HepG2 cells in TGF-b inhibitor counter-screen; HepG2 CAGA-GFP viability, ATP luminescence, 18 h; Potency, µM (doses to about 46.1 µM), inactives show top-dose activity change, negative = cytotoxicity, most hits filed as cytotoxic; 410,000 compounds, 0.76% hits; AID 588856; note: potency is the fitted concentration of half-maximal effect
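CellTiter-Glo luminescence gave cytotoxicity after 18 hours at 37 degrees C. The cells were HepG2 CAGA-GFP in 1% FBS DMEM, stimulated with 500 pg/mL TGF-beta after compound addition. %Activity was normalised to no-cell wells (complete cell-killing) and DMSO (no toxicity), and curves were fitted and classified.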
ASM inhibitor – human S-ASM enzyme inhibition | 340,000 compounds, 0.006% hits | P17405 | placental ASM, HMU-PC fluorogenic substrate, 60 min | Potency, µM (top dose mostly 57.5 µM), for the others: at the highest dose activity change, negative = inhibition, hits mostly inhibitors; note: potency is the fitted concentration of half-maximal effect
Target sequence (P17405 47-631 limits assumed): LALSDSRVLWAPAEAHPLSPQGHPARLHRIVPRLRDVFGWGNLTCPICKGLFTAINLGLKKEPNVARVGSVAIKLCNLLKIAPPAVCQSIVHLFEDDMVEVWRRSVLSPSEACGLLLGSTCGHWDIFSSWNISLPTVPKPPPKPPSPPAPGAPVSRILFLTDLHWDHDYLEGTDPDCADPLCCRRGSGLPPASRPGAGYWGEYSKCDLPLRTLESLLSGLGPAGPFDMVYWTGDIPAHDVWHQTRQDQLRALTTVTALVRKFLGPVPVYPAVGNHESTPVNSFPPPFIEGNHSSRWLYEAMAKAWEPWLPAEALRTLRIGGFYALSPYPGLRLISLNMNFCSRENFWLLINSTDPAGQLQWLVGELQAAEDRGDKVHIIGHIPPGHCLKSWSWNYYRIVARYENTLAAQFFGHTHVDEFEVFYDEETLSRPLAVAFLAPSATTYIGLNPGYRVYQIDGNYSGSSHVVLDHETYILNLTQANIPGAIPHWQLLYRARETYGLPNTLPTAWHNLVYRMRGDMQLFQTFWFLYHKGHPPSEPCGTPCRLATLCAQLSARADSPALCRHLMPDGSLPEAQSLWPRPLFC
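Human placenta-derived ASM enzyme was preincubated with compound for 10 minutes at room temperature, then given fluorogenic substrate HMU-PC0 (9 uM final) for 60 minutes at 37 °C; a pH 10 stop preceded fluorescence reading at Ex 386/Em 447 nm.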
Numbers without * were called inactive; ! = not active in a repeat. Unless noted, calls come from the whole dose curve; as a rule, active = well fitted curve in the direction sought with a large enough effect; inconclusive = small, poorly fitted or top-dose-only effect, or another doubt; inactive = no such curve, though single readings can be large; an effect the other way counts as inactive or inconclusive.

`N#C/C(=C/c1cn(Cc2ccc(F)cc2)c2ccccc12)C(=O)Nc1cccc(Cl)c1` gave TGFb inhibitor inconclusive, DT40 TDP1 CPT inconclusive, TDP1 cell noCPT -28% and HepG2 viability -32%.
Screening CC(=O)C1=C(O)C(=CC=Cc2ccccc2)OC1=O returned TGFb inhibitor 5%, IL-1B inflam inh -2, DT40 TDP1 CPT inconclusive, TDP1 cell noCPT 16µM* and HepG2 viability -3%.
Cc1c(C(=O)Nc2nccs2)oc2c(Cl)cccc12 was read as TGFb inhibitor -28%, IL-1B inflam inh 32, DT40 TDP1 CPT inconclusive, TDP1 cell noCPT -26%, HepG2 viability -19% and ASM inhibitor 16%.
COC(=O)c1ccc(Cn2c(SCC(=O)Nc3ccc(F)cc3)nc3ccccc32)cc1 was read as TGFb inhibitor 2%, DT40 TDP1 CPT inconclusive, TDP1 cell noCPT inconclusive and HepG2 viability -24%.
CCN(CC)CCN1C(=O)/C(=C\c2ccc(Cl)c([N+](=O)[O-])c2)SC1=Nc1ccc(OC)cc1 was read as TGFb inhibitor inconclusive, IL-1B inflam inh -99*, DT40 TDP1 CPT 21µM*, TDP1 cell noCPT 16µM*, HepG2 viability 20µM* and ASM inhibitor inconclusive.
For Cc1cc2nc(CS(=O)(=O)c3ccccc3)cc(=O)n2[nH]1 the results were TGFb inhibitor 4%, IL-1B inflam inh 6, DT40 TDP1 CPT 9%, TDP1 cell noCPT -3%, HepG2 viability 5% and ASM inhibitor 3%.
For Cc1ccc(S(=O)(=O)N(Cc2c(F)cccc2Cl)C(=O)N2CCN(C)CC2)cc1 the results were TGFb inhibitor 13%, IL-1B inflam inh 11, DT40 TDP1 CPT 12%, TDP1 cell noCPT -3%, HepG2 viability -4% and ASM inhibitor 0%.
For COC(=O)c1c(C)oc2ccc(N(C(=O)c3ccncc3)S(=O)(=O)c3ccc(C)cc3C)cc12 the results were TGFb inhibitor inconclusive, IL-1B inflam inh inconclusive, DT40 TDP1 CPT 2.6µM*, TDP1 cell noCPT 4.1µM*, HepG2 viability 4% and ASM inhibitor 1%.
CCOc1ccc(C(O)(c2ccccc2)C(CN2CCCC2)c2ccccc2)cc1 (stereo not given) was read as TGFb inhibitor 0%, IL-1B inflam inh -61*, DT40 TDP1 CPT inconclusive, TDP1 cell noCPT 7.3µM*, HepG2 viability -10% and ASM inhibitor 3%.
O=C(Nc1nnc(Cc2ccccc2)s1)C1CCN(C(=O)c2cccs2)CC1 was read as TGFb inhibitor -23%, DT40 TDP1 CPT inconclusive, TDP1 cell noCPT inconclusive and HepG2 viability -15%.
Screening O=C1NC[C@H](c2ccccc2)OC(=O)[C@@H](Cc2ccc(F)cc2)C/C=C\C[C@H]1CC(=O)N(CCO)Cc1ccccc1 returned TGFb inhibitor inconclusive, IL-1B inflam inh 0, DT40 TDP1 CPT 8.2µM*, TDP1 cell noCPT inconclusive, HepG2 viability -116% and ASM inhibitor -3%.
Screening O=C(CSc1nncc2ccccc12)N1CCCCC1 returned TGFb inhibitor -2%, IL-1B inflam inh -22, DT40 TDP1 CPT -5%, TDP1 cell noCPT 4%, HepG2 viability -14% and ASM inhibitor 0%.
For COCCCN1C(=O)c2[nH]nc(-c3ccccc3O)c2C1c1ccc(OC)cc1 (stereo not given) the results were TGFb inhibitor -3%, DT40 TDP1 CPT 16µM*, TDP1 cell noCPT 29µM* and HepG2 viability -24%.
For CCN(CC)CCNC(=O)C1CCCN(c2ncnc3onc(C)c23)C1 (stereo not given) the results were TGFb inhibitor 18%, DT40 TDP1 CPT 0%, TDP1 cell noCPT -5% and HepG2 viability 5%.

Screening results: PubChem, National Center for Advancing Translational Sciences (NCATS)
